Sampled rows, rich in hits. Any-hit rate of the full collection: about 0.89%.
MEP2 TOR yeast – modulators of MEP2-GFP levels in yeast, primary screen, S. cerevisiae, multiplex flow cytometry, MLPCN library; actives 0.51% (n = 330,000); S. cerevisiae MEP2-GFP strain, 3 h; 100% = DMSO control level; GFP response vs DMSO, % at 10 µM;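 active = GFP response versus DMSO above a set limit, roughly screen mean plus 3 SD, cut at about 180% in these data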;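 note: median GFP fluorescence of the barcode-gated MEP2-GFP cells per well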
RPL19A TOR yeast – RPL19A-GFP expression modulators in yeast, primary screen, cell-based, S. cerevisiae, multiplex flow cytometry, MLPCN; S. cerevisiae RPL19A-GFP strain, 3 h; hits give low values; percent response vs DMSO, % at 10 µM; actives 0.3% (n = 330,000); AID 2025, 2009;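 active = percent response vs DMSO below 50%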;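 note: median channel GFP fluorescence of the barcoded RPL19A-GFP strain; ratio of sample median GFP to plate DMSO average so 100% = DMSO; lower means less RPL19A-GFP as with rapamycin TOR inhibition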
AGP1-GFP MLPCN – modulators of AGP1-GFP expression in yeast TOR pathway, primary screen, cell-based, multiplex flow cytometry, S. cerevisiae, MLPCN library; AID 2066, 2009; actives 0.02% (n = 320,000); GFP response vs DMSO, % at 10 µM; 3 h; GFP as percent of DMSO wells;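 active = GFP response relative to DMSO above a set limit, near screen average plus 3 SD, cut at about 150% in these data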;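 note: median GFP channel fluorescence of the gated AGP1 strain per well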
LAP4-GFP MLPCN – modulators of LAP4-GFP expression in yeast, primary screen, S. cerevisiae, multiplex flow cytometry, MLPCN library; 3 h; median GFP as percent of DMSO wells; GFP response vs DMSO, % at 10 µM; actives 0.34% (n = 320,000); AID 2023, 2009;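 active = GFP response vs DMSO above a set limit, about the screen mean plus 3 SD, cut at about 150% in these data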
CIT2-GFP yeast – modulators of CIT2-GFP expression in yeast, primary screen, S. cerevisiae, GFP fusion, multiplex flow cytometry, MLPCN library | S. cerevisiae CIT2-GFP strain, 3 h; 100 means same as DMSO wells | GFP response vs DMSO, % at 10 µM | actives 0.065% (n = 320,000);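 active = GFP response relative to DMSO above a set limit, near the screen mean plus 3 SD, cut at about 150% in these data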;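 note: ratio of well median GFP fluorescence to mean of DMSO wells on the plate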
LAP4-GFP pick2 – LAP4-GFP expression modulators in yeast, confirmation, cell-based, second cherry pick, flow cytometry; shares compounds with LAP4-GFP MLPCN; S. cerevisiae LAP4-GFP strain, 3 h; GFP response vs DMSO, % at 10 µM; actives 20% (n = 590); AID 2621, 2010;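 active = GFP signal as percent of the solvent control above about 150%, meaning raised reporter expression, limit read from the data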;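 note: ratio of well median GFP fluorescence to plate DMSO mean so 100% = DMSO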
MEP2-GFP pick2 – modulators of MEP2-GFP levels in yeast, confirmation, S. cerevisiae, flow cytometry GFP, second cherry picks | actives 10% (n = 590) | AID 2622, 2010 | S. cerevisiae MEP2-GFP strain, 3 h | GFP response vs DMSO, % at 10 µM | shares compounds with LAP4-GFP MLPCN;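 active = GFP signal above 150% of the solvent control wells, that is a rise of more than half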;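 note: median channel GFP fluorescence of all gated yeast cells per well; ratio of median GFP to plate DMSO average so 100% = DMSO level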
RPL19A GFP CP2 – RPL19A-GFP modulators in TOR pathway yeast, confirmation, cell-based, S. cerevisiae, flow cytometry, second cherry pick; shares compounds with LAP4-GFP MLPCN; S. cerevisiae RPL19A-GFP strain, 3 h; hits give low values; 100% means same as DMSO wells; GFP response vs DMSO, % at 10 µM; actives 3% (n = 590);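 active = under 65% GFP response relative to DMSO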;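 note: median GFP channel fluorescence per well over the all cells gate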
CIT2 GFP CP2 – modulators of CIT2-GFP expression in yeast, confirmation, flow cytometry, second cherry pick, single plex; S. cerevisiae CIT2-GFP strain, 3 h; DMSO control wells read 100%; actives 8% (n = 590); GFP response vs DMSO, % at 10 µM; shares compounds with LAP4-GFP MLPCN;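 active = GFP response vs DMSO above about 150%, limit read from the data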;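 note: median green fluorescence per well over all gated yeast cells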
AGP1 GFP CP2 – AGP1-GFP expression modulators, hit retest, confirmation, cell-based, flow cytometry, S. cerevisiae, cherry pick set 2; shares compounds with LAP4-GFP MLPCN; S. cerevisiae AGP1-GFP strain, 3 h; 590 tested, under 10 active; percent response vs DMSO, % at 10 µM;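 active = over 150 percent of DMSO response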;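 note: median GFP channel fluorescence over all cells without mother daughter split; sample median GFP divided by mean DMSO control so 100% equals DMSO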
s288c autofluor – compound autofluorescence in yeast s288c, dose response, artefact control for yeast TOR pathway GFP screen, s288c strain | shares compounds with LAP4-GFP MLPCN | S. cerevisiae s288c, 520 nm autofluorescence, flow cytometry, 3 h; hits give high values; zero means same as solvent-only cells | fluorescence change (kMESF span) at 33 µM | 610 tested, under 10 active | AID 2757, 2010;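 active = fluorescence span over the dose series, or activity score, above about 33, limit read from the data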
Yeast autofl DR – autofluorescence of compounds in yeast s288c, dose response, artefact control for yeast TOR pathway GFP screen, primary hits, KU SAR, s288c parental; shares compounds with LAP4-GFP MLPCN; 110 tested, under 10 active; S. cerevisiae s288c parental, compound autofluorescence, flow cytometry, 3 h; fluorescence change (span) at 33 µM;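 active = fluorescence change span, or the activity score built from it, above 25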
TORC1 bypass – wild-type yeast growth inhibition sparing TORC1 bypass cells, mechanism study for yeast TOR pathway GFP screen, BY4741 wild type, TORC1 bypass strain. shares compounds with LAP4-GFP MLPCN. S. cerevisiae BY4741 spot growth rating, 48-72 h; hits give low values. growth rating (0-3) at 30 µM. 120 tested, under 10 active. AID 504456, 2011;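 active = growth rating at most 1 for wild type yeast while the TORC1 bypass strain still grows fully, rated 3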
Starred values were filed as active, the others as inactive; nt = not tested or not shown; + = active, no number.

SMILES	MEP2 TOR yeast	RPL19A TOR yeast	AGP1-GFP MLPCN	LAP4-GFP MLPCN	CIT2-GFP yeast	LAP4-GFP pick2	MEP2-GFP pick2	RPL19A GFP CP2	CIT2 GFP CP2	AGP1 GFP CP2	s288c autofluor	others
O=C(NC(=S)NNC(=O)c1ccccc1O)c1cccs1	100	110	96	91	91	nt	nt	nt	nt	nt	nt
CSc1nc(Cc2ccc(Cl)cc2)nc2ccccc12	98	78	101	161*	83	100	105	100	104	97	nt
COc1ncnc2c1oc1nc(C)c3c(c12)CC(C)(C)OC3	92	98	104	107	102	nt	nt	nt	nt	nt	nt
Oc1c(CN2CCCCC2)cc(Br)c2cccnc12	119	91	107	227*	112	nt	nt	nt	nt	nt	1.1
CCC(=O)Oc1oc(-c2ccccc2)nc1C=Nc1ccccc1OC	99	94	92	103	81	nt	nt	nt	nt	nt	0
COC(=O)c1cccc(-c2cc(Nc3cc(C)[nH]n3)nc(NCc3ccccc3)n2)c1	nt	nt	nt	nt	nt	nt	nt	nt	nt	nt	nt	TORC1 bypass=3
COc1ccccc1CCNC(=O)Nc1cccc([N+](=O)[O-])c1	88	95	90	84	98	nt	nt	nt	nt	nt	nt
Cc1cc(=O)n2c3c(sc2n1)C(=O)N(Cc1ccccc1)C3=O	87	88	79	194*	69	nt	nt	nt	nt	nt	1
O=C(O)c1ccccc1SC1CC(=O)N(c2ccc3c(c2)OCO3)C1=O (stereo not given)	89	100	101	151*	85	nt	nt	nt	nt	nt	0
O=[N+]([O-])c1ccc(S(=O)(=O)c2cccc(C(F)(F)F)c2)nc1	102	70	nt	nt	nt	nt	nt	nt	nt	nt	0.81	Yeast autofl DR=0.73;TORC1 bypass=3
CC(C)(C)C(=O)/C(=C/c1ccc(Cl)cc1)n1cncn1	110	116	108	109	117	nt	nt	nt	nt	nt	nt
Cc1ccc(-n2nc(C(=O)NN)c(C)c(C#N)c2=O)cc1Cl	+	90	59	102	123	101	98	97	108	102	nt
c1ccc(-c2nc(N3CCCCCC3)nc(-n3ccnc3)n2)cc1	103	101	82	130	90	nt	nt	nt	nt	nt	nt
CCCC(=O)N/C(N)=N/c1nc2ccccc2o1	97	86	88	116	78	nt	nt	nt	nt	nt	nt

High-throughput results as filed in PubChem.
